The supplement of paper PMC4840960
Counter-ions that a name gives are not always drawn. ± gives the standard deviation of the averaged measurements.

What was measured:
[1] = test system: E18 rat cortical neuron-glia co-culture; experiment: fiber score / MBP score (myelination specific beyond OL differentiation) (ratio); higher = more myelination-specific MBP alignment; conditions: treatment time: 8 days (DIV5-DIV13)
Summary of the method: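 The measure is the ratio of fiber score to MBP score, where fiber score is continuous MBP fiber length per Olig2+ nucleus and MBP score is thresholded MBP area × intensity per Olig2+ nucleus. Primary E18 rat cortical co-cultures received library compounds at 1 or 5 µM in myelination medium from DIV5 to DIV13, then were fixed in 4 % paraformaldehyde and stained for MBP, Olig2 and DAPI before analysis of four 10X fields per well in duplicate wells.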

[2] = test system: E18 rat cortical neuron-glia co-culture; experiment: myelination (MBP fiber length per Olig2+ nucleus), % of 1 µM DAPT response (DMSO = 0) (% of DAPT); higher = more myelination, active = 50 or more; conditions: treatment time: 8 days (DIV5-DIV13)
Summary of the method: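 The myelination value was the continuous straight MBP fiber length per Olig2+ nucleus, scaled between 0.1 % DMSO (0) and a 1 µM positive control (100). It was measured in primary E18 rat cortical co-cultures treated with library compounds at 1 or 5 µM in myelination medium from DIV5 through DIV13. Cells were fixed in 4 % paraformaldehyde and stained for MBP, Olig2 and DAPI, and four 10X fields per well were imaged in duplicate wells.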

Structure (SMILES): COc1nc(C)nc(Cl)c1NC1=NCCN1 [Moxonidine]
- fiber score / MBP score ([1]; 1 µM): 0.758
- fiber score / MBP score ([1]; 5 µM): 0.82
- myelination ([2]; 1 µM): -10.8 (inactive)
- myelination ([2]; 5 µM): -21.6 (inactive)

Structure (SMILES): O=C1NC(C(=O)O)CS1 (stereo not given) [2-oxothiazolidine-4-carboxylic acid]
- fiber score / MBP score ([1]; 1 µM): 0.704
- fiber score / MBP score ([1]; 5 µM): 0.758
- myelination ([2]; 1 µM): -34.3 (inactive)
- myelination ([2]; 5 µM): -59.9 (inactive)

Structure (SMILES): COc1cc(C(=O)NS(=O)(=O)c2ccccc2C)ccc1Cc1cn(C)c2ccc(NC(=O)OC3CCCC3)cc12 [Zafirlukast]
- fiber score / MBP score ([1]; 1 µM): 0.627
- fiber score / MBP score ([1]; 5 µM): 0.714
- myelination ([2]; 1 µM): -12.3 (inactive)
- myelination ([2]; 5 µM): -4.26 (inactive)

Structure (SMILES): O=C(O[C@@H]1Cc2c(O)cc(O)cc2O[C@@H]1c1cc(O)c(O)c(O)c1)c1cc(O)c(O)c(O)c1 [Epigallocatechin gallate]
- fiber score / MBP score ([1]; 1 µM): 0.732
- fiber score / MBP score ([1]; 5 µM): 1.01
- myelination ([2]; 1 µM): -23.8 (inactive)
- myelination ([2]; 5 µM): -10.9 (inactive)

Structure (SMILES): CC12CC3CC(C)(C1)CC(N)(C3)C2 [Memantine]
- fiber score / MBP score ([1]; 1 µM): 1.07 ± 0.024
- fiber score / MBP score ([1]; 5 µM): 0.838 ± 0.13
- myelination ([2]; 1 µM): 12.9 (inactive)
- myelination ([2]; 5 µM): -7.18 (inactive)

Structure (SMILES): CC(C)(S)[C@@H](N)C(=O)O [Penicillamine]
- fiber score / MBP score ([1]; 1 µM): 0.988
- fiber score / MBP score ([1]; 5 µM): 0.926
- myelination ([2]; 1 µM): -2.14 (inactive)
- myelination ([2]; 5 µM): -5.65 (inactive)

Structure (SMILES): O=c1[nH]cc(F)c(=O)[nH]1 [5-Fluorouracil]
- fiber score / MBP score ([1]; 1 µM): 1.24
- myelination ([2]; 1 µM): 174

Structure (SMILES): CC(=O)OCC(=O)[C@@]1(O)CC[C@H]2[C@@H]3CCC4=CC(=O)CC[C@]4(C)[C@H]3C(=O)C[C@@]21C [Cortisone acetate]
- fiber score / MBP score ([1]; 1 µM): 0.82
- fiber score / MBP score ([1]; 5 µM): 0.732
- myelination ([2]; 1 µM): -45.2 (inactive)
- myelination ([2]; 5 µM): -20.1 (inactive)

Structure (SMILES): CC[C@H]1OC(=O)[C@H](C)C(=O)[C@H](C)[C@@H](O[C@@H]2O[C@H](C)C[C@H](N(C)C)[C@H]2O)[C@](C)(OC)C[C@@H](C)C(=O)[C@H](C)[C@H]2N(CCCCn3cnc(-c4cccnc4)c3)C(=O)O[C@]12C [Telithromycin]
- fiber score / MBP score ([1]; 1 µM): 0.819
- myelination ([2]; 1 µM): -3.78 (inactive)

Structure (SMILES): O=C1CCc2ccc(OCCCCN3CCN(c4cccc(Cl)c4Cl)CC3)cc2N1 [Aripiprazole]
- fiber score / MBP score ([1]; 1 µM): 0.301
- myelination ([2]; 1 µM): -54.9 (inactive)

Structure (SMILES): COc1ccc2c3c1O[C@H]1C[C@@H](O)C=C[C@@]31CCN(C)C2 [Galantamine]
- fiber score / MBP score ([1]; 1 µM): 0.69
- fiber score / MBP score ([1]; 5 µM): 0.673
- myelination ([2]; 1 µM): -60.3 (inactive)
- myelination ([2]; 5 µM): -40.7 (inactive)

Structure (SMILES): O=C1c2c(O)cc(O)cc2OC(c2ccc(O)c(O)c2)C1O (stereo not given) [Taxifolin]
- fiber score / MBP score ([1]; 1 µM): 0.697
- fiber score / MBP score ([1]; 5 µM): 0.943
- myelination ([2]; 1 µM): -33.2 (inactive)
- myelination ([2]; 5 µM): -8.22 (inactive)

Structure (SMILES): CNCCC(Oc1ccc(C(F)(F)F)cc1)c1ccccc1 (stereo not given) [Fluoxetine hydrochloride]
- fiber score / MBP score ([1]; 1 µM): 0.807
- myelination ([2]; 1 µM): -1.16 (inactive)

Structure (SMILES): NNCCc1ccccc1 [Phenelzine]
- fiber score / MBP score ([1]; 1 µM): 0.849 ± 0.21
- myelination ([2]; 1 µM): -25.5 (inactive)

Structure (SMILES): NS(=O)(=O)c1cc(C2(O)NC(=O)c3ccccc32)ccc1Cl (stereo not given) [Chlorthalidone]
- fiber score / MBP score ([1]; 1 µM): 1.29
- fiber score / MBP score ([1]; 5 µM): 1.09
- myelination ([2]; 1 µM): 18.9 (inactive)
- myelination ([2]; 5 µM): 7.87 (inactive)

Structure (SMILES): NC12CC3CC(CC(C3)C1)C2 [Amantadine]
- fiber score / MBP score ([1]; 1 µM): 0.736
- fiber score / MBP score ([1]; 5 µM): 0.883
- myelination ([2]; 1 µM): -4.46 (inactive)
- myelination ([2]; 5 µM): 0.678 (inactive)

Structure (SMILES): CO[C@H]1/C=C/O[C@@]2(C)Oc3c(C)c(O)c4c(c3C2=O)C2=NC3(CCN(CC(C)C)CC3)NC2=C(NC(=O)/C(C)=C\C=C\[C@H](C)[C@H](O)[C@@H](C)[C@@H](O)[C@@H](C)[C@H](OC(C)=O)[C@@H]1C)C4=O [Rifabutin]
- fiber score / MBP score ([1]; 1 µM): 0.967 ± 0.41
- fiber score / MBP score ([1]; 5 µM): 0.734 ± 0.12
- myelination ([2]; 1 µM): -2.92 (inactive)
- myelination ([2]; 5 µM): -11.2 (inactive)

Structure (SMILES): CCN1CCN(c2cc3c(cc2F)c(=O)c(C(=O)O)cn3C2CC2)CC1 [Enrofloxacin]
- fiber score / MBP score ([1]; 1 µM): 0.94
- fiber score / MBP score ([1]; 5 µM): 0.516
- myelination ([2]; 1 µM): -5.04 (inactive)
- myelination ([2]; 5 µM): -19.3 (inactive)

Structure (SMILES): CNCCCN1c2ccccc2CCc2ccccc21 [Desipramine]
- fiber score / MBP score ([1]; 1 µM): 0.74
- fiber score / MBP score ([1]; 5 µM): 0.549
- myelination ([2]; 1 µM): -14.9 (inactive)
- myelination ([2]; 5 µM): -13.3 (inactive)

Structure (SMILES): O=C(c1ccc(OCCN2CCCCC2)cc1)c1c(-c2ccc(O)cc2)sc2cc(O)ccc12 [Raloxifene]
- fiber score / MBP score ([1]; 1 µM): 0.211
- fiber score / MBP score ([1]; 5 µM): 0.788
- myelination ([2]; 1 µM): -12.3 (inactive)
- myelination ([2]; 5 µM): 13.4 (inactive)

Structure (SMILES): CN(C)CCOC(C)(c1ccccc1)c1ccccn1 (stereo not given) [Doxylamine]
- fiber score / MBP score ([1]; 1 µM): 0.674
- fiber score / MBP score ([1]; 5 µM): 0.969
- myelination ([2]; 1 µM): -13.6 (inactive)
- myelination ([2]; 5 µM): -5.08 (inactive)

Structure (SMILES): CC1(C)O[C@@H]2C[C@H]3[C@@H]4C[C@H](F)C5=CC(=O)C=C[C@]5(C)[C@@]4(F)[C@@H](O)C[C@]3(C)[C@]2(C(=O)CO)O1 [Fluocinolone Acetonide]
- fiber score / MBP score ([1]; 1 µM): 1.4
- fiber score / MBP score ([1]; 5 µM): 0.825
- myelination ([2]; 1 µM): 22.3 (inactive)
- myelination ([2]; 5 µM): 6.47 (inactive)

Structure (SMILES): CC/C(=C(\c1ccccc1)c1ccc(OCCN(C)C)cc1)c1ccccc1 [Tamoxifen]
- fiber score / MBP score ([1]; 1 µM): 0.507
- myelination ([2]; 1 µM): -18.7 (inactive)
